Sampled rows, rich in hits. Any-hit rate of the full collection: about 12%.
INS promoter inh – inhibitors of insulin promoter-driven GFP, primary screen, imaging, TRM-6 cells (human fetal islet line), eGFP reporter, cell count | AID 1273, 2008 | reporter expression induced with tamoxifen | inhibition, % at 2 µM | actives 0.9% (n = 130,000);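 active = inhibition above the mean plus 3 SD, with well images judged a real hit on visual review, cut at about 60% in these data, passing the limit was not always enough; inconclusive = inhibition over the cutoff but images rejected on review; inactive = inhibition not above the cutoff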
WT yeast gro inh – growth inhibition of WT strain, primary screen, mitochondrial fusion inhibitor project, WT and mutant strains, chemical genetic | mitochondrial fusion phenotypic screen | inhibition, % at 10 µM | actives 2.1% (n = 190,000) | AID 1362, 2008; in the data active = inhibition above about 58%; tested in S. cerevisiae
Ins promoter up – insulin promoter activators in MIN6 cells, imaging, high-content screening, mouse beta cells; MIN6 insulin promoter-GFP reporter; hits give high values; z-score at 5 µM; actives 0.3% (n = 190,000); AID 1625, 2009;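 active = z-score above 3 at 5 µM with at least 500 cells counted in the well; inconclusive = wells under 500 cells, flagged as cytotoxic or low count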
KCC2 mod – KCC2 cotransporter modulators, thallium flux, primary screen, cell-based, HEK293 KCC2, FluoZin-2 fluorescence, MLSMR | Solute carrier family 12 member 5 (Homo sapiens), Q9H2X9 | KCC2 cells, thallium flux FluoZin-2 fluorescence | B-score of Tl+ flux slope (higher = more flux/activation; lower = inhibition) at 10 µM | actives 2.2% (n = 190,000);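 active = thallium flux slope and its plate-corrected score both differing from the plate sample mean at a set confidence after two filtering rounds, in either direction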;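 note: slope of fluorescence scaled to starting intensity during 10 to 20 s after thallium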
ROMK mod – ROMK potassium channel modulators, primary screen, cell-based, thallium flux, MLSMR library; AID 1918, 2009; ATP-sensitive inward rectifier potassium channel 1 (Homo sapiens), P48048; B-score at 10 µM; Tet-inducible ROMK, thallium flux fluorescence; actives lie on both sides; actives 2% (n = 130,000);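 active = signal ratio slope over the read window, or its plate-corrected B-score, at least 3 SD from the plate mean, either direction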;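 note: B-score of the F/F0 ratio slope over 7 to 12 s after thallium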
Target sequence (P48048 whole entry, looked up): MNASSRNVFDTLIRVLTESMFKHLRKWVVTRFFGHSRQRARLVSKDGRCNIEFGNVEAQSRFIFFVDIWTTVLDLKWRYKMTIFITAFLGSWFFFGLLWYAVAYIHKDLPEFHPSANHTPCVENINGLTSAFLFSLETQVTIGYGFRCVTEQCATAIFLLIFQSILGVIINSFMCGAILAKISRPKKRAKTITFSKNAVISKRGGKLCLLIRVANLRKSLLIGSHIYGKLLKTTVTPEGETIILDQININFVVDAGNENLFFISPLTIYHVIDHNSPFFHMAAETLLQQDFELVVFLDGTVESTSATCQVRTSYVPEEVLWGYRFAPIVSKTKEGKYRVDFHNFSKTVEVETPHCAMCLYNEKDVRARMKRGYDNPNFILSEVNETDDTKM
Lmaj promast – Leishmania major promastigote growth inhibition, primary screen. Leishmania major promastigotes, resazurin fluorescence viability. inhibition, % at 10 µM. actives 9% (n = 200,000); in the data active = inhibition above about 50%;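 note: promastigotes grown with compound for 44 hours at 28 °C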
ROMK hit retest – ROMK channel modulator hit retest, confirmation, cell-based, thallium flux, duplicate, resupplied hits | shares compounds with ROMK mod | fluorescence ratio; hits give low values | normalized thallium flux (F/F0 slope) at 10 µM | actives 54% (n = 3,000) | AID 1917, 2009;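 active = Flux at 10 µM at least 3 SD below or above vehicle control mean in one or both replicates; inconclusive = no clear call, values can overlap the other calls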
An asterisk follows results filed as active; u = inconclusive; x = no result given.

SMILES	INS promoter inh	WT yeast gro inh	Ins promoter up	KCC2 mod	ROMK mod	Lmaj promast	ROMK hit retest
COCCNC(=O)/C(C#N)=C/c1cccc(/C=C(\C#N)C(=O)NCCOC)c1	3	-14	0.15	-0.065	x	99*	0.037*
O=C(COC(=O)c1nc(Cl)ccc1Cl)NCc1ccccc1	-35	3	0.3	-0.87	0.44	-8	x
O=C(CN1CCC(c2nc3ccccc3s2)CC1)NCc1cccs1	-19	-1	-1.5	-0.78	x	3	0.06*
CC1CCC(C(C)C)C(OC(=O)Cn2c(-c3ccc(Cl)cc3)[n+](C)c3ccccc32)C1 (stereo not given)	x	x	u	0.96	-8*	x	0.043*
c1ccc(-c2nnsc2-c2ncc[nH]2)cc1	x	-1	-0.55	-0.059	-0.012	-5	x
COc1ccc(C(=O)Nc2ccnc(-c3cccnc3)n2)cc1	15	4	0.19	x	4.4*	0	0.1*
O=C(/C=C/c1ccc(Br)cc1)N1CCN(c2cccc(C(F)(F)F)c2)CC1	x	42	0.96	0.25	x	-4	0.077
CN(C(=O)COc1ccc(Cl)cc1)c1nnc(C23CC4CC(CC(C4)C2)C3)s1	x	-7	-0.75	0.89	x	-10	x
CC(=O)/C(=C(/O)c1ccccc1)c1nc2ccccc2[nH]1	x	-7	-0.62	1.1	0.037	-2	x
CC(C)(C)C(=O)c1cnc(Nc2ccccc2Cl)s1	-54	-15	-0.06	-1.4	5.4*	0	0.09
CCCc1nc(SCc2ccccn2)c2c(=O)n(C)c(=O)n(C)c2n1	x	5	-1.4	-1.4	x	2	x
O=S(=O)(Nc1nc2ccccc2nc1-[n+]1cccc(N=C([O-])c2ccccc2Cl)c1)c1ccccc1	x	x	0.6	0.8	x	x	0.053*
COc1cccc(C(c2nnnn2C(C)(C)C)N2CCN(C3CCCCC3)CC2)c1OC (stereo not given)	21	-20	-0.69	x	-2.4*	40	u
Cc1sc(NC(=O)CN(C)C2CCCCC2)nc1-c1ccc2c(c1)CCN2S(=O)(=O)c1ccccc1	-27	3	0.15	-0.072	-0.48	45	x
O=C(CN1CCC(N2CCCCC2)CC1)N1CCOCC1	x	3	-0.42	1.6	0.69	-13	x
O=C(CSc1ncn[nH]1)NC12CC3CC(CC(C3)C1)C2	18	5	0.27	0.049	3*	-2	0.075
CCOc1cc(/C=N/O)ccc1OCc1ccc(F)cc1	-15	-9	-0.27	-1.4	x	37	x
COc1ccc(Cn2nnnc2C(c2ccc(F)cc2)N2CCN(C3CCCC3)CC2)cc1 (stereo not given)	0	-17	-1.1	x	-4.2*	17	0.053*
COc1ccc(-n2c(=O)c3ccccc3c3ccccc3c2=O)cc1	x	10	0.11	-0.97	x	-5	x
O=C(Nc1nnc(COc2ccccc2)s1)C1CCN(S(=O)(=O)c2ccc(Cl)cc2)CC1	x	-42	x	-0.79	-0.4	-5	x
CC(=O)NCC(=O)N(c1ccccc1)C1(C(=O)NC2CCCCC2)CCCCC1	-57	-4	0.32	x	0.014	-2	x
COC(=O)c1ccc2c(=O)n(CCCCCC(=O)N3CCN(c4ccc(F)cc4)CC3)c(=O)[nH]c2c1	x	2	-0.41	-0.44	x	2	x
COCCCn1c(SCC(=O)O)nc2cc(OC)c(OC)cc2c1=N	-12	-10	0.14	-1.6	0.47	5	x
Cc1cccc(C(C)C)c1NC(=O)COC(=O)c1cccc(S(=O)(=O)N2CCc3ccccc3C2)c1	21	-4	0.19	0.19	0.41	-7	x
CCOc1ccccc1CNc1nc2nc3c(c(=O)n2[nH]1)CCC3	1	-4	0.03	x	x	-2	0.079
SMILES	INS promoter inh	WT yeast gro inh	Ins promoter up	KCC2 mod	ROMK mod	Lmaj promast	ROMK hit retest
CC(=O)c1sc(NC(=O)c2cc(=O)c3ccccc3o2)nc1C	x	-10	-1.1	0.39	2.9*	-2	0.077
CCCCCCCC(=O)NNC(=O)Cc1ccccc1	10	-2	0.35	-0.0081	x	-6	x
CCC(C)NCC(=O)Nc1ccc(-c2nc3cc(NC(=O)CNC(C)CC)ccc3o2)cc1 (stereo not given)	x	2	-4.8	-0.018	-2.3*	99*	0.061*
CC(C)NC(=O)CSCc1c(Cl)cccc1Cl	9	17	-1.1	-0.61	0.34	-3	x
CCOP(=O)(OCC)c1nc(-c2cccc3ccccc23)oc1NCc1ccccc1	17	-15	0.33	x	x	-4	x
COc1ccc(S(=O)(=O)N2CCC(C(=O)Nc3c(F)cccc3F)CC2)cc1	x	9	-1.2	x	x	-6	0.073
CCOc1ccccc1NC(=O)N1CCCC(c2nc3c(nnn3Cc3ccc(C)cc3)c(=O)[nH]2)C1 (stereo not given)	x	-2	0.77	x	-0.094	45	x
Cc1ccc(CNc2cnn(C34CC5CC(CC(C5)C3)C4)c(=O)c2Cl)cc1	-83	-1	0.92	0.53	-0.21	11	x
Cn1c(=O)c2c(nc(N3CCN(Cc4ccccc4)CC3)n2CCCc2ccccc2)n(C)c1=O	-62	12	-2.1	0.73	x	42	0.058*
COc1cc2c(cc1OC)CN(C(=O)c1ccc3nc[nH]c3c1)CC2	x	6	0.11	-1.1	3.4*	-5	0.084
Cc1ccc(-n2c(-c3ccc(Br)cc3)c[n+]3c2CCc2ccc4cccnc4c2-3)cc1	-16	-32	u	-1.4	x	100*	0.034*
Cc1ccc(S(=O)(=O)N(CC(=O)Nc2ccccc2C(=O)O)c2ccc(Cl)cc2)cc1	-94	9	-0.33	-2.2	-0.23	-5	x
N#CC(C#N)=C1C=CC=CN1/C(=C\c1ccco1)C(=O)c1ccc(Cl)cc1	x	23	-0.48	0.011	-3*	11	0.045*
Clc1ccc(Cl)c(OCc2cc(-c3ccccc3Cl)on2)c1	20	x	x	-0.006	x	-3	x
COc1ccc(C(=O)C2CCCN(S(=O)(=O)c3cccnc3)C2)c(C)c1 (stereo not given)	x	-5	-0.78	2.6	-8.6*	5	0.075
CC(=O)N1C(C(=O)O)CSC1c1ccc(C)cc1 (stereo not given)	x	0	0.67	-1.9	x	-4	0.072
c1ccc2c(-c3cc(C4CCNCC4)[nH]n3)cccc2c1	-22	7	-0.29	0.046	-4.4*	36	0.064*
CS(=O)(=O)N1CCN(c2ccc([N+](=O)[O-])c(N3CCOCC3)c2)CC1	x	14	-0.12	0.42	-0.01	8	x
CC(=O)NCCn1c(SCc2cc(=O)n3cc(Cl)ccc3n2)nc2ccccc2c1=O	x	-14	0.88	-1.5	0.62	-6	x
Cc1ccc(NC(=O)C(Nc2ccccc2)c2ccccc2)cc1 (stereo not given)	-70	26	-0.13	-0.056	x	88*	0.083
CCN(CC)S(=O)(=O)c1ccc(C)c(NC(=O)CSc2nc3ccc(C)cc3[nH]2)c1	-30	-6	-0.86	0.35	0.24	24	x
Cc1ccc(S(=O)(=O)n2[nH]c(=O)cc2N)cc1	x	-1	-0.31	1.4	x	1	x
